We go through seven compounds from PubChem BioAssay (EPA / NIEHS).

For experiment [1], the target named is Myc proto-oncogene protein (Homo sapiens) (UniProt P01106). As to the kind of experiment: ATG_Myc_CIS: Attagene CIS-FACTORIAL HepG2 Assay for human Myelocytomatosis (Myc) Proto-Oncogene Transcription Factor (AID 2282990). Particulars: HepG2, Attagene cis-reporter transcription factor activity; actives raise or lower the signal. The method, boiled down:
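HepG2 cells transiently transfected with multiple cis-promoter-driven reporter transcription units, so endogenous TF activity is read. After 24 h compound exposure, reporter mRNA was quantified by RT-PCR, 6-FAM labelling, HpaI digestion and capillary electrophoresis; bidirectional fit versus DMSO.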

A short description of experiment [2]: ATG_NRF2_ARE_CIS: Attagene CIS-FACTORIAL HepG2 Assay for human Nuclear Factor Erythroid 2 Related Factor 2 (NFR2) response to Antioxidant Response Elements (ARE) (AID 2282992). Particulars: HepG2 Attagene ARE/NRF2 reporter, transcription factor activity; actives raise or lower the signal. The method, boiled down: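 Using transiently transfected HepG2 cells exposed for 24 h, reporter mRNA levels were determined by RT-PCR with fluorescent primer extension and capillary electrophoresis, analysed for gain or loss of signal against DMSO.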

Experiment [3] can be described thus: ATG_Oct_MLP_CIS: Attagene CIS-FACTORIAL HepG2 Assay for human Octamer-Binding Transcription Factor (Oct) (AID 2282993). Particulars: HepG2 Attagene cis-factorial Oct reporter, mRNA; actives raise or lower the signal. The method, boiled down: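 Multiplexed cis-reporter assay in human liver HepG2 cells, 24 h incubation. Reporter RNA amplified and labelled, then resolved by capillary electrophoresis; DMSO serves as negative control and baseline.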

Experiment [4] addresses Cellular tumor antigen p53 (Homo sapiens) (UniProt P04637). In words: ATG_p53_CIS: Attagene CIS-FACTORIAL HepG2 Assay for human p53 Transcription Factor (AID 2282994). Particulars: HepG2 p53 cis-element reporter, Attagene mRNA; actives raise or lower the signal. The method, boiled down: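 In HepG2 cells, reporter transcription units under cis-regulatory promoters were transiently introduced. Following 24 h treatment, RNA was processed to labelled, digested cDNA fragments read by capillary electrophoresis; fitting was bidirectional versus DMSO.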

Experiment [5] deals with human Peroxisome Proliferator-activated Receptor delta (PPARd), PPARD (gene 5467) (UniProt Q03181). As to the kind of experiment: ATG_PPARd_TRANS: Attagene TRANS-FACTORIAL HepG2 Assay for human Peroxisome Proliferator-activated Receptor delta (PPARd) (AID 2283002; active = hit-call score of the fitted dose curve at least 0.9, where 1 is the maximum). The method, boiled down: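 HepG2 cells transiently transfected with multiplexed GAL4-UAS reporter units and exogenous chimeric NR-Gal4 proteins; 24 h compound exposure. Reporter mRNA measured by RT-PCR, 6-FAM labelling, HpaI digestion and capillary electrophoresis; gain of signal versus DMSO.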

In experiment [6] the target is Nuclear receptor subfamily 1 group I member 2 (Homo sapiens) (UniProt O75469). In words: ATG_PXR_TRANS: Attagene TRANS-FACTORIAL HepG2 Assay for human Pregnane X Receptor (PXR) (AID 2283008; active = hit-call score of the fitted dose curve at least 0.9, where 1 is the maximum). The method, boiled down:
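Multiplexed TRANS reporter panel in HepG2; this component tracks PXR-Gal4-driven reporter mRNA after 24 h dosing, measured by RT-PCR with capillary electrophoresis fluorescence, fitted against DMSO.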

Experiment [7] deals with human RAR-related Orphan Receptor beta (RORb), RORB (gene 6096) (UniProt Q92753). In words: ATG_RORb_TRANS: Attagene TRANS-FACTORIAL HepG2 Assay for human RAR-related Orphan Receptor beta (RORb) (AID 2283010; active = hit-call score of the fitted dose curve at least 0.9, where 1 is the maximum). The method, boiled down:
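Multiplexed transcription-factor reporter assay: HepG2 cells transiently carrying NR-Gal4/GAL4-UAS constructs, 24 h treatment, mRNA quantified by RT-PCR plus capillary electrophoresis fluorescence; activity scored as induction over DMSO.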

In experiment [8] the target is human Peroxisome Proliferator-activated Receptor alpha (PPARa), PPARA (gene 5465) (UniProt Q07869). In words: ATG_PPARa_TRANS: Attagene TRANS-FACTORIAL HepG2 Assay for human Peroxisome Proliferator-activated Receptor alpha (PPARa) (AID 2283001; active = hit-call score of the fitted dose curve at least 0.9, where 1 is the maximum). The method, boiled down:
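Exposure: 24 h, transiently transfected HepG2 cells. Endpoint: GAL4-UAS reporter mRNA, RT-PCR with capillary electrophoresis fluorescence. Baseline: DMSO; increases fitted.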

Experiment [9] deals with Peroxisome proliferator-activated receptor gamma (Homo sapiens) (UniProt P37231). In words: ATG_PPARg_TRANS: Attagene TRANS-FACTORIAL HepG2 Assay for human Peroxisome Proliferator-activated Receptor-gamma (PPARg) (AID 2283007; active = hit-call score of the fitted dose curve at least 0.9, where 1 is the maximum). The method, boiled down:
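Read-out: reporter mRNA induction, detected by fluorescence after RT-PCR and capillary electrophoresis. Transiently transfected human HepG2 liver cells carrying a chimeric NR-Gal4 construct were dosed for 24 h; activity was fitted upward relative to DMSO.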

Experiment [10] is described as follows: BSK_3C_TissueFactor: BioMAP Diversity Plus: 3C Assay for Tissue Factor Biomarker Activity (AID 2282997). Particulars: BioMAP 3C HUVEC, tissue factor biomarker readout; actives raise or lower the signal. The method, boiled down: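 Tissue factor on primary human umbilical vein endothelium was read by ELISA 24 h after dosing, gain or loss relative to DMSO. Cytotoxicity ran alongside via SRB (0.1%, TCA-fixed, 560 nm).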

Experiment [11] can be described thus: BSK_3C_uPAR: BioMAP Diversity Plus: 3C Assay for Urokinase-type plasminogen activator receptor (uPAR) Biomarker Activity (AID 2282998). Particulars: BioMAP 3C HUVEC, uPAR biomarker ELISA; actives raise or lower the signal. The method, boiled down:
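Dose primary human umbilical vein endothelial cells, incubate 24 h, measure cell-surface uPAR by ELISA, then fit the signal in both directions against the DMSO negative control.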
Background: ELISA stands for enzyme-linked immunosorbent assay.

Experiment [12] in a line: BSK_3C_VCAM1: BioMAP Diversity Plus: 3C Assay for Vascular cell adhesion molecule 1 (VCAM1) Biomarker Activity (AID 2282999). Particulars: BioMAP 3C HUVEC, VCAM1 ELISA, cytokine-stimulated; actives raise or lower the signal. The method, boiled down: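 Vascular primary endothelium (human umbilical vein) was exposed to chemicals and assayed 24 h later. VCAM-1 levels came from ELISA, with DMSO serving as baseline for bidirectional fitting.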

Experiment [13] is described as follows: BSK_4H_Eotaxin3: BioMAP Diversity Plus: 4H Assay for Eotaxin 3 Biomarker Activity (AID 2283000).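 Note: CCL26 protein level quantified by ELISA in parallel with SRB cytotoxicity check.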 Particulars: primary human endothelial cells (HUVEC); actives raise or lower the signal. The method, boiled down: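 Human umbilical vein endothelial cells (BSK_4H system) dosed with test chemical; Eotaxin-3 (CCL26) measured by ELISA 24 h after dosing. Bidirectional curve fitting relative to DMSO negative control as baseline.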

Read-out in experiment [14]: Intercellular Adhesion Molecule 1 (ICAM1), ICAM1 (gene 3383)
In words: BSK_3C_ICAM1: BioMAP Diversity Plus: 3C Assay for Intercellular Adhesion Molecule 1 (ICAM1) Biomarker Activity (AID 2283003). Particulars: primary human endothelial cells (HUVEC); actives raise or lower the signal. The method, boiled down:
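Using DMSO as baseline, bidirectional curve fitting was applied to ICAM-1 ELISA signals from HUVEC in the 3C system, measured 24 h after compound addition.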

Experiment [15] is described as follows: BSK_3C_Proliferation: Cell Proliferation Assessment in the BioMAP Diversity Plus: 3C Assay (AID 2283006).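 Note: potency may reflect either rise or fall in cell number versus DMSO.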 Particulars: primary human endothelial cells (HUVEC). The method, boiled down: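 Measured here: sulforhodamine B (0.1%) staining of TCA-fixed sub-confluent umbilical vein endothelial cultures 48 h post-dosing, absorbance 560 nm. DMSO served as negative control and baseline; both signal gain and loss were modelled.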

In experiment [16] the target is human Retinoic Acid Receptor gamma (RARg), RARG (gene 5916) (UniProt P13631). As to the kind of experiment: ATG_RARg_TRANS: Attagene TRANS-FACTORIAL HepG2 Assay for human Retinoic Acid Receptor gamma (RARg) (AID 2283009; active = hit-call score of the fitted dose curve at least 0.9, where 1 is the maximum). The method, boiled down:
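Gain-of-signal relative to DMSO is reported from fluorescent capillary electrophoresis of RT-PCR reporter products. These came from HepG2 cells expressing transfected RARg-GAL4 chimeras with UAS reporters, harvested 24 h after dosing.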

For experiment [17], the target named is human RAR-related Orphan Receptor gamma (RORg), RORC (gene 6097) (UniProt P51449). As to the kind of experiment: ATG_RORg_TRANS: Attagene TRANS-FACTORIAL HepG2 Assay for human RAR-related Orphan Receptor gamma (RORg) (AID 2283011; active = hit-call score of the fitted dose curve at least 0.9, where 1 is the maximum). The method, boiled down:
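Reporter transcripts from a transfected RORg-GAL4 chimera in HepG2 cells were quantified 24 h after dosing by RT-PCR, 6-FAM labelling, HpaI digestion and capillary electrophoresis; increases over DMSO baseline were fitted.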

Experiment [18] has as its target Retinoic acid receptor alpha (Homo sapiens) (UniProt P10276). As to the kind of experiment: ATG_RARa_TRANS: Attagene TRANS-FACTORIAL HepG2 Assay for human Retinoic Acid Receptor alpha (RARa) (AID 2283005; active = hit-call score of the fitted dose curve at least 0.9, where 1 is the maximum). The method, boiled down: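 HepG2 cells transiently transfected with multiple reporter units expressing chimeric RARα-GAL4 fusion, with GAL4-UAS-driven reporters. After 24 h compound exposure, reporter mRNA induction quantified by RT-PCR and capillary electrophoresis with fluorescent labeling; gain-of-signal fitted relative to DMSO control.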

Experiment [19] has as its target human Retinoic Acid Receptor beta (RARb), RARB (gene 5915) (UniProt P10826). In words: ATG_RARb_TRANS: Attagene TRANS-FACTORIAL HepG2 Assay for human Retinoic Acid Receptor beta (AID 2283004; active = hit-call score of the fitted dose curve at least 0.9, where 1 is the maximum). The method, boiled down:
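Induction of reporter mRNA from a chimeric RARb-Gal4 construct was measured by RT-PCR, FAM labelling, HpaI digestion and capillary electrophoresis. Measurements followed 24 h compound treatment of transiently transfected human HepG2 liver cells, with DMSO as baseline.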

Results filed as inconclusive are left out. The source made the active and inactive calls. Rule for the calls, unless noted: active = hit-call score of the fitted dose curve at least 0.9, where 1 is the maximum; inactive = score below 0.9.

Chain of Nuclear receptor subfamily 1 group I member 2 (Homo sapiens) (O75469 whole entry, looked up, the tested form may be a part): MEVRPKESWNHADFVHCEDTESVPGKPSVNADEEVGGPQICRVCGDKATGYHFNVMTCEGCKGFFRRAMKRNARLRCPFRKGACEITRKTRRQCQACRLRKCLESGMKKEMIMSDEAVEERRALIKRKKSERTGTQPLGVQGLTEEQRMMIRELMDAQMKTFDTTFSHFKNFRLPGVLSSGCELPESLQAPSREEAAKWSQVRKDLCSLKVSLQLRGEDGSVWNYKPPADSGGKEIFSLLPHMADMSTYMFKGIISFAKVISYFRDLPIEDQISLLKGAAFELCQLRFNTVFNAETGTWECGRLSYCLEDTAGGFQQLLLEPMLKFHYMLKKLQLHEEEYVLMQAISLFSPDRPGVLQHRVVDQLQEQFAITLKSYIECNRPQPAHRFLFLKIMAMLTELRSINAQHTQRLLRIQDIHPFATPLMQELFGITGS
Chain of Myc proto-oncogene protein (Homo sapiens) (P01106 whole entry, looked up): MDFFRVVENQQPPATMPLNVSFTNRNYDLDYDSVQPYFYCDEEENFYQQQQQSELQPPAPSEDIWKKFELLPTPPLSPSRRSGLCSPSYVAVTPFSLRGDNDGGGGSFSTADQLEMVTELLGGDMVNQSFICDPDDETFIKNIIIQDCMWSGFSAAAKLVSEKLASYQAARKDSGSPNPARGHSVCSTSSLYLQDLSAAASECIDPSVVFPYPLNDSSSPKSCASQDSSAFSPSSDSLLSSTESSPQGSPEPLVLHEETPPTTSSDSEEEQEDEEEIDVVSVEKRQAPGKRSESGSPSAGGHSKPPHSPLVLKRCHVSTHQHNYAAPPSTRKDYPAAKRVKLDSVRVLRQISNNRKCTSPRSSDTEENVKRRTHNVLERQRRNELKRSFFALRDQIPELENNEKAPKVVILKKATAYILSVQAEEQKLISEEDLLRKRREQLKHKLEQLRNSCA
Chain of Peroxisome proliferator-activated receptor gamma (Homo sapiens) (P37231 whole entry, looked up, the tested form may be a part): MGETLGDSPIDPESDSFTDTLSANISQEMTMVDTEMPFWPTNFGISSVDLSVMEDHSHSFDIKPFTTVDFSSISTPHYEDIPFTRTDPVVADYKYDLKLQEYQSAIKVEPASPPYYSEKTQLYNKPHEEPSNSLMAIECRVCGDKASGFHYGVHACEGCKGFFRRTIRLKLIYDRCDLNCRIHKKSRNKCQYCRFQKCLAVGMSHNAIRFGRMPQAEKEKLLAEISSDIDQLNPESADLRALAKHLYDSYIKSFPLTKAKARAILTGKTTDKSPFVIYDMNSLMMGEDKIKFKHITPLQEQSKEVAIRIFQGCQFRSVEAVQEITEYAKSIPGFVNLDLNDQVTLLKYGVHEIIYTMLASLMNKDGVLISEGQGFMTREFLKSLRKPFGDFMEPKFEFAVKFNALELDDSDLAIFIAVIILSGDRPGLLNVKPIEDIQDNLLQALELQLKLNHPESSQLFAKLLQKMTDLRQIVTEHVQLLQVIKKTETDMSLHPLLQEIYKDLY
Chain of human Peroxisome Proliferator-activated Receptor delta (PPARd), PPARD (gene 5467) (Q03181 whole entry, looked up, the tested form may be a part): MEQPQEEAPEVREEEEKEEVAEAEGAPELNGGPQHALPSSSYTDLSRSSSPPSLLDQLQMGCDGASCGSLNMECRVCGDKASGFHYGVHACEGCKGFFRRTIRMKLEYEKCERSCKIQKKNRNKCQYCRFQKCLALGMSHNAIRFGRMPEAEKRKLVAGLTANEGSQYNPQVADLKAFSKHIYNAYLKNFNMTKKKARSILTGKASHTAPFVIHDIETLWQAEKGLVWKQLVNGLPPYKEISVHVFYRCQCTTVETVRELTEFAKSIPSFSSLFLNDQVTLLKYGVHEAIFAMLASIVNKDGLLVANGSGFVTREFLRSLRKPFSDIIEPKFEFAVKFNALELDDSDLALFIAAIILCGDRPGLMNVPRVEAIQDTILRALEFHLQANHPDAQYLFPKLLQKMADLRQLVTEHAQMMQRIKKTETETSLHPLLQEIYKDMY
Chain of Cellular tumor antigen p53 (Homo sapiens) (P04637 whole entry, looked up, the tested form may be a part): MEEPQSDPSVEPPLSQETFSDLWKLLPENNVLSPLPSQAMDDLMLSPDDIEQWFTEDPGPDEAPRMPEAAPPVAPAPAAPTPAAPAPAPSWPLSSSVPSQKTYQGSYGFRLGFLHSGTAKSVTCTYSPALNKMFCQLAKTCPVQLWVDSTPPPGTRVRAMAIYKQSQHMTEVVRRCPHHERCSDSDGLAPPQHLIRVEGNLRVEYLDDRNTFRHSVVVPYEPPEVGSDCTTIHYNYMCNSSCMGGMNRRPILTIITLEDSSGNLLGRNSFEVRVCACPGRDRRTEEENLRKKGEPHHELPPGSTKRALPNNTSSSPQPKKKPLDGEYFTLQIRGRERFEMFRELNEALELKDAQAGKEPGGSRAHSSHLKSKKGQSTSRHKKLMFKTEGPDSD
Chain of human Retinoic Acid Receptor gamma (RARg), RARG (gene 5916) (P13631 whole entry, looked up, the tested form may be a part): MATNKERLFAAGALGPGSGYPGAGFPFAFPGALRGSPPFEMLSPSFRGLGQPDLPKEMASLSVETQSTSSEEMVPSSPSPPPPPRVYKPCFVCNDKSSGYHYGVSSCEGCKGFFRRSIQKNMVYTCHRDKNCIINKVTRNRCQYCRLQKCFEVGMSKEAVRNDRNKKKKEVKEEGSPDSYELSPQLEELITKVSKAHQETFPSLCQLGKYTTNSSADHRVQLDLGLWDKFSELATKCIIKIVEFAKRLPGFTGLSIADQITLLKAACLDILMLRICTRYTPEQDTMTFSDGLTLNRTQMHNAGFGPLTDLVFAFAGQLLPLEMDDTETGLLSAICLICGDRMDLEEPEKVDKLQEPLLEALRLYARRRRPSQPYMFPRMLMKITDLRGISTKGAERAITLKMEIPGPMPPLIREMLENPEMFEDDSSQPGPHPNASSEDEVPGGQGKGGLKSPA
Chain of human Peroxisome Proliferator-activated Receptor alpha (PPARa), PPARA (gene 5465) (Q07869 whole entry, looked up, the tested form may be a part): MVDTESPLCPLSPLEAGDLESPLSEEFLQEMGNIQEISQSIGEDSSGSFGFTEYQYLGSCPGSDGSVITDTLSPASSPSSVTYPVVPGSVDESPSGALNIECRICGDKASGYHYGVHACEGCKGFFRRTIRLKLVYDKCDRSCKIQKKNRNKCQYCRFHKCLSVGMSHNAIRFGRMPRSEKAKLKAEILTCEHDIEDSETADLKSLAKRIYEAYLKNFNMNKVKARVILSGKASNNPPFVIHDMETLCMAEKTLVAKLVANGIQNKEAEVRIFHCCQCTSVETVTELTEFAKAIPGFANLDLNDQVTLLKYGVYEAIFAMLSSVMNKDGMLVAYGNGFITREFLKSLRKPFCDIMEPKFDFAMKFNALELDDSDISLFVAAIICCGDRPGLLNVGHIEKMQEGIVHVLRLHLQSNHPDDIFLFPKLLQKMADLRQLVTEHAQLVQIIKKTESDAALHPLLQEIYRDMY
Chain of Retinoic acid receptor alpha (Homo sapiens) (P10276 whole entry, looked up, the tested form may be a part): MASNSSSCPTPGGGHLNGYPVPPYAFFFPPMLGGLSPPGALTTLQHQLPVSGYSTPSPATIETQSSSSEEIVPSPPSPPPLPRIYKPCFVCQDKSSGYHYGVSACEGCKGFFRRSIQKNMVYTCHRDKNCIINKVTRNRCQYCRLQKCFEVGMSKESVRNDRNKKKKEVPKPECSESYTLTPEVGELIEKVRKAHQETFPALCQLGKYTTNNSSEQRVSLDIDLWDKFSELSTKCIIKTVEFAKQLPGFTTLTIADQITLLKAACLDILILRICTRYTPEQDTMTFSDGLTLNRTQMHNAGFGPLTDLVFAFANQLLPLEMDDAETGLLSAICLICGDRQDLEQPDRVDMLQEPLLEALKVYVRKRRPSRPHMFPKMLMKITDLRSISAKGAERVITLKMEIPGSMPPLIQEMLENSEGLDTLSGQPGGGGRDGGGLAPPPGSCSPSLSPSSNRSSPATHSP
Chain of human RAR-related Orphan Receptor beta (RORb), RORB (gene 6096) (Q92753 whole entry, looked up, the tested form may be a part): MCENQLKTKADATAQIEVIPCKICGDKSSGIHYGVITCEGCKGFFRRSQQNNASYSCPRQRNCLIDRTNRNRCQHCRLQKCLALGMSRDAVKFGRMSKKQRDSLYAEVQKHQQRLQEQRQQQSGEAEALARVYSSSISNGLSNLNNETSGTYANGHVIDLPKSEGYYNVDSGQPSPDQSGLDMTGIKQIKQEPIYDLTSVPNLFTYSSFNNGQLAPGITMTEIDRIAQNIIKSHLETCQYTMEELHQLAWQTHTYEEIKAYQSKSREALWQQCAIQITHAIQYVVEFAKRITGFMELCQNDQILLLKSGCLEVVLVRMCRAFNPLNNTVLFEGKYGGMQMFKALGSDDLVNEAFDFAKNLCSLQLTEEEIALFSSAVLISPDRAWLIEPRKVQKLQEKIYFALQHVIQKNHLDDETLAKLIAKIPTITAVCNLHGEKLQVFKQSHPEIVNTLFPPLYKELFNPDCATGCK
Chain of human RAR-related Orphan Receptor gamma (RORg), RORC (gene 6097) (P51449 whole entry, looked up, the tested form may be a part): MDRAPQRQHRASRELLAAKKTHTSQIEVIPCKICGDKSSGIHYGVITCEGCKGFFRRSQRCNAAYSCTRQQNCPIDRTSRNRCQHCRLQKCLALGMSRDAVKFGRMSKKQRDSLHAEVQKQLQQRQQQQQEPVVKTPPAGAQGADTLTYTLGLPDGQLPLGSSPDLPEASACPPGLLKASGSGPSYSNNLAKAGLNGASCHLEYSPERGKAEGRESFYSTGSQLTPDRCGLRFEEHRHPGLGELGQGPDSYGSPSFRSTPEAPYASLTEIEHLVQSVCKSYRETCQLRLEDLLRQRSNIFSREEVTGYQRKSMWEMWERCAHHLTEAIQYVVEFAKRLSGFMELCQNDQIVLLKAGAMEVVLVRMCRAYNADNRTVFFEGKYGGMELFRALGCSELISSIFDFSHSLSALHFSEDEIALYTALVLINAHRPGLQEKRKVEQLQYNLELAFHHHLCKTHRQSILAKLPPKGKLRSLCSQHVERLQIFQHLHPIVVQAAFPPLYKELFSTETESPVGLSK

Broadly, the AC50 is the concentration at which the activity in the assay is half-maximal. With `CC1(C)O[C@@H]2C[C@H]3[C@@H]4CCC5=CC(=O)C=C[C@]5(C)[C@@]4(F)[C@@H](O)C[C@]3(C)[C@]2(C(=O)CO)O1`, the compound was classed as inactive in experiment [1], in [2], in [3], in experiment [4], in experiment [5] and in experiment [7]. Further, in experiment [6], the AC50 is 4.98 µM (active).
For `Cc1cc(C)nc(NS(=O)(=O)c2ccc(N)cc2)n1`, the result in experiment [1], in [2], in experiment [3], in experiment [4], in experiment [8] and in experiment [5] was inactive. Besides, the result in [9] and in [6] was inactive.
Take `CCCCCCCCCCCCCCCC(=O)OC/C=C(C)/C=C/C=C(C)/C=C/C1=C(C)CCCC1(C)C`: the compound was called inactive in [1], in experiment [3], in experiment [10], in [11], in experiment [13] and in experiment [8]. The result in [5] and in experiment [14] was inactive. The AC50 in experiment [2] was 23.9 µM (active); in experiment [12], 20 µM (active); in experiment [15], 4.06 µM (active); in [9] it was 37.9 µM (active); in [6], 2.82 µM (active).
On to `Cc1ccc(C)o1`, for which the compound was classed as inactive in experiment [1], in [2], in [3], in [4], in experiment [5] and in [16].
Consider `O=C(CC(=O)c1ccccc1)c1ccccc1`, for which the AC50 in experiment [1] is 100 µM (active); in [2] it was 3.43 µM (active); in experiment [3] it was 59 µM (active); in experiment [6] it was 28.2 µM (active). For the same compound, the result in experiment [4], in [5] and in [17] was inactive.
As to `Cc1ccc2c(c1)C(=O)OC2=O`, the call in [1], in experiment [2], in [3], in experiment [4], in [5] and in experiment [18] was inactive. Moreover, the call in experiment [9] and in [6] was inactive.
Turning to `CCCC(C)C(O)CC` (stereo not drawn), the compound was classed as inactive in experiment [1], in experiment [2], in experiment [3], in experiment [4], in [19] and in experiment [18]. Further, the result in experiment [9], in [6] and in experiment [16] was inactive.
